Source: the supplement of paper PMC9694430

Key:
Experiment in all cases: thermal shift delta Tm vs DMSO control; higher = stronger stabilization (binding)
Details in all cases: 12.5 µM; protein concentration 2 µM
[1] = system: LOC_OS04G57630-cb004
Summary of the method: (§1)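 The melting temperature shift given here is a triplicate mean, measured against protein that received only DMSO. Melting temperatures came from Boltzmann fits of differential scanning fluorimetry data on E. coli-expressed, purified rice kinase domain constructs. Each 19.5 μl well contained 2 μM kinase, 100 mM potassium phosphate pH 7.5, 150 mM NaCl, 10% glycerol, 5 × SYPRO Orange and compound in DMSO. Plates were scanned from 25°C to 95°C at 0.05°C/s.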

[2] = system: LOC_OS05G07850-cb002
Summary of the method: as §1

[3] = system: LOC_OS05G16824-cb004
Summary of the method: as §1

[4] = system: LOC_OS05G28520-cb001
Summary of the method: as §1

[5] = system: LOC_OS05G30820-cb001
Summary of the method: as §1

[6] = system: LOC_OS05G43570-cb004
Summary of the method: as §1

[7] = system: LOC_OS06G16330-cb003
LOC_OS06G16330-cb003, sequence (as listed by the source): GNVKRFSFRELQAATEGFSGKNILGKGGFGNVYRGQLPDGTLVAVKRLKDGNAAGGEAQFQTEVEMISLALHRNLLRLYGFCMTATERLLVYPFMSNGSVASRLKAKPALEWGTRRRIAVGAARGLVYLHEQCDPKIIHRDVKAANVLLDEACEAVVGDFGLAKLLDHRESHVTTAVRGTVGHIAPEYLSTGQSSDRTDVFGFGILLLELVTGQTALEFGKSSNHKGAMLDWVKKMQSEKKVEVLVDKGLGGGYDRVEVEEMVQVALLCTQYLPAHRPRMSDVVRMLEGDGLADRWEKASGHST
Summary of the method: as §1

[8] = system: T1, LOC_OS06G22820-cb001
T1 sequence (whole entry): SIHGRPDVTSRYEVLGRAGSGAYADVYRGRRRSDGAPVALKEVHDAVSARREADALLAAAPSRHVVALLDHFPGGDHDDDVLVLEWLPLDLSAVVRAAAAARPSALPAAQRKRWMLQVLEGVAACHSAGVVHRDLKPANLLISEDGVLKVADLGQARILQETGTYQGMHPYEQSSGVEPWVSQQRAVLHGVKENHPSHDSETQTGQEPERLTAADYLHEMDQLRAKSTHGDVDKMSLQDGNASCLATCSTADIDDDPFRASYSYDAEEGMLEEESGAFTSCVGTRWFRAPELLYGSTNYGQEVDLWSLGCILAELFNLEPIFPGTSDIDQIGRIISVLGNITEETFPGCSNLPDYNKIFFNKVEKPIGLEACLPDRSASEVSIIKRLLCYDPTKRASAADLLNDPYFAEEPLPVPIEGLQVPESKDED
Summary of the method: as §1

[9] = system: LOC_OS07G06570-cb004
Summary of the method: as §1

[10] = system: LOC_OS07G07230-cb001
Summary of the method: as §1

Structure (SMILES) | thermal shift delta Tm [1] [°C] | thermal shift delta Tm [2] [°C] | thermal shift delta Tm [3] [°C] | thermal shift delta Tm [4] [°C] | thermal shift delta Tm [5] [°C] | thermal shift delta Tm [6] [°C] | thermal shift delta Tm [7] [°C] | thermal shift delta Tm [8] [°C] | thermal shift delta Tm [9] [°C] | thermal shift delta Tm [10] [°C]
Cn1c(Nc2ccc(C(F)(F)F)cc2)nc2cc(Oc3ccnc(-c4ncc(C(F)(F)F)[nH]4)c3)ccc21 | 1.62 | 0.57 | 1.67 | 0.86 | 0.81 | 3.24 | 1.24 | 2.74 | 1.82 | -0.2
N#Cc1ccc2ncnc(NCCc3ccccc3)c2c1 [Senexin A] | 0.34 | 4.61 | 4.32 | 0.11 | 0.16 | 0.23 | 2.48 | 0.4 | 1.46 | 0.54
CCCCOc1c(C(=O)c2c(F)cc(C)cc2F)c[nH]c2nncc1-2 | 0.1 | 5.8 | -1.11 | -0.07 | 0.47 | 0.9 | 0.88 | 1.75 | 0.61 | -0.1
CCS(=O)(=O)N1CCN(c2ccc(Nc3ncc(C(N)=O)c(NC4CC4)n3)cc2)CC1 | 1.82 | 9.2 | 11.7 | 0.7 | 3.56 | 2.04 | 5.15 | 0.57 | 1.36 | 1.17
Cc1ncc(-c2ccnc(Nc3ccc(S(C)(=O)=O)cc3)n2)n1C(C)C | 1.43 | 11.2 | 6.1 | 0.35 | 1.14 | 0.74 | 5.53 | 1.02 | 0.69 | 0.17
CCN(C)S(=O)(=O)Nc1ccc(F)c(C(=O)c2c[nH]c3ncc(-c4cnc(C5CC5)nc4)cc23)c1F | 1.47 | 6.9 | 1.58 | 1.1 | 0.45 | 0.13 | 1.23 | 0.65 | 0.34 | 1.77
Cc1cccc(CC(=O)N2CCc3c2ccc(-c2cn(C)c4ncnc(N)c24)c3F)n1 | 1.09 | 2.24 | 0.43 | 0.62 | 0.47 | 0.42 | 1.13 | 0.75 | 1.03 | 1.75
Nc1cc(C(F)(F)F)c(-c2cc(N3CCOCC3)nc(N3CCOCC3)n2)cn1 [Buparlisib (BKM120, NVP-BKM120)] | 0.52 | 0.95 | -3.32 | 0.28 | 0.66 | 0.71 | 0.02 | 0.75 | 0.64 | -0.59
O=S(=O)(NCCNC/C=C/c1ccc(Br)cc1)c1cccc2cnccc12 | -0.1 | 2.68 | -0.59 | -0.13 | 0.53 | 0.62 | 0.87 | 0.31 | 1.14 | 0.17
